In PubChem BioAssay (Tox21):
Activity calls are given as the source filed them. Calls follow the shape of the dose curve; as a rule, active = well fitted curve in the direction sought with a large enough effect in the repeat runs; inconclusive = weak or mixed curves; inactive = flat fitted curve, though single readings scatter.

Test: qHTS assay to test for compound auto fluorescence at 590 nm (red) in HepG2 cell free culture (AID 720684)
Conditions: cell-free medium autofluorescence, red 540/590 nm; series mostly up to 91.3 µM
Description: U.S. Tox21 Program National Center for Advancing Translational Sciences [NCATS] NIH Chemical Genomics Center [NCGC] U.S. Environmental Protection Agency [EPA] National Institutes of Environmental Health Sciences [NIEHS] National Toxicology Program [NTP] U.S. Food and Drug Administration [FDA] Tox21 Assay Overview: Compound auto fluorescence often interferes with screening of the compound library against various biological targets and signaling pathways. Some of these compounds may have fluorophoric properties. Such properties may interfere with the assay outputs resulting in false positives and/or negatives. To decrease such complications and ensure the compound activities are relevant in terms of biological response, the Tox21 10K compound library was screened for auto fluorescence. From the fluorophores used as reporter signals in our screening assays, the auto fluorescence equivalencies of compounds against three fluorophores have been evaluated: Triamterene, Fluorescein and Rose Bengal sodium for blue, green and red fluorescence, respectively. The fluorescence intensities were measured using Excitation/Emission wavelengths at 405/460nm, 485/535nm and 540/590nm for blue, green and red labels, respectively. This assay includes the red fluorescence data.
Tox21 Assay Protocol Summary: 5 uL of culture medium (MEM containing 10% FBS) per well was dispensed into black wall/clear bottom 1536-well plates using a Multidrop Combi Dispenser (ThermoFisher Scientific, Waltham, MA). After 23 nL compound or DMSO vehicle was transferred into assay plate by a pintool work station (Kalypsys, San Diego, CA), fluorescence intensities in the assay plates were measured by an Envision (PerkinElmer, Shelton, CT) plate reader using three labels for measuring blue, green and red fluorescence at […] 460, 535 and 590nm respectively.

Compound | outcome
C=CC(C)(C)C | inactive
O=[N+]([O-])c1cc(C(F)(F)F)ccc1Cl | inactive
CCN(CC)CCNC(=O)c1ccc(N)cc1 | inactive
CN1Cc2c(N)cccc2C(c2ccccc2)C1 (stereo not given) | inactive
CCc1cccc(O)c1 | inactive
CCCCCNCCCCC | inactive
COC(=O)/C=C\C(=O)OC | inactive
OC[C@H]1O[C@@H](Oc2ccc(O)cc2)[C@H](O)[C@@H](O)[C@@H]1O | inactive
Cc1cc(C)cc(O)c1 | inactive
CCc1cccc(CC)c1N | inactive
CC(O)CNCC(C)O (stereo not given) | inactive
CCCCC(=O)O | inactive
C=C(C)CC(C)(C)C | inactive
CS(=O)(=O)c1ccc(Cl)cc1 | inactive
C=CC(=O)NCOCCCC | inactive
Cc1ncc(CO)c(CO)c1O | inactive
CCCCCCCC(=O)O | inactive
CCCCCCCCCCCC(=O)N(C)CC(=O)O | inactive
N#CCC(=O)O | inactive
O=[N+]([O-])c1ccccc1C(F)(F)F | inactive

Compound | outcome
OCC(CO)(CO)CO | inactive
Nc1cccc(C(F)(F)F)c1 | inactive
NCCNCCNCCN | inactive
COc1ccccc1[N+](=O)[O-] | inactive
CC(C=O)Cc1ccc(C(C)(C)C)cc1 (stereo not given) | inactive
CC[N+](CC)(CC(=O)Nc1c(C)cccc1C)Cc1ccccc1 | inactive
c1cnc2c(c1)ccc1cccnc12 | inactive
NC1CCCCC1N (stereo not given) | inactive
CC/C(C)=N/O | inactive
CC(=O)C(C)C | inactive
Brc1ccc(Oc2ccc(Br)cc2)cc1 | inactive
O=Cc1ccc(CO)o1 | inactive
Cc1cccc(C)c1[N+](=O)[O-] | inactive
OCc1ccc(Cl)cc1Cl | inactive
Nc1cccc(N)n1 | inactive
CCOC(=O)CC(=O)OCC | inactive
Cc1ccc(Cl)cc1 | inactive
CC1=CC(=O)CC(C)(C)C1 | inactive
CCCCCCCCO | inactive
C=C1C[C@]23C[C@@]1(O)CC[C@H]2[C@@]12C=C[C@H](O)[C@@](C)(C(=O)O1)[C@H]2[C@@H]3C(=O)O | inactive
